Test results from PubChem BioAssay (EPA / NIEHS).
Several values for one entry are separate records, joined by “and”; a condition that tells them apart may be missing. Identical values can stand only once. Where a structure was tested more than once in an assay, its records may differ in their call. Activity calls are given as the source filed them. The calls were made as follows: active = hit-call score of the fitted dose curve at least 0.9, where 1 is the maximum; inactive = score below 0.9.

How the values were obtained:
[1] = read-out: Tissue Factor, F3 (gene 2152); assay: BSK_CASM3C_TissueFactor: BioMAP Diversity Plus: CASM3C Assay for Tissue Factor Biomarker Activity (AID 2283052); conditions: primary human coronary artery smooth muscle cells; actives raise or lower the signal;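 also: cell surface tissue factor protein level read by ELISA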
[2] = read-out: Interferon-gamma inducible Protein 10 (IP10), CXCL10 (gene 3627); assay: BSK_hDFCGF_IP10: BioMAP Diversity Plus: hDFCGF Assay for Interferon-gamma inducible Protein 10 (IP10) Biomarker Activity (AID 2283053); conditions: primary human foreskin fibroblasts; actives raise or lower the signal
Method in brief: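 Primary human foreskin fibroblasts exposed to chemicals for 24 h. IP-10 measured by ELISA; changes fitted bidirectionally against DMSO baseline.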

[3] = read-out: Urokinase-type plasminogen activator receptor (uPAR), PLAUR (gene 5329); assay: BSK_CASM3C_uPAR: BioMAP Diversity Plus: CASM3C Assay for Urokinase-type plasminogen activator receptor (uPAR) Biomarker Activity (AID 2283054); conditions: primary human coronary artery smooth muscle cells; actives raise or lower the signal;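 also: cell-surface uPAR protein level quantified by ELISA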
[4] = read-out: Vascular cell adhesion molecule 1 (VCAM1), VCAM1 (gene 7412); assay: BSK_CASM3C_VCAM1: BioMAP Diversity Plus: CASM3C Assay for Vascular cell adhesion molecule 1 (VCAM1) Biomarker Activity (AID 2283055); conditions: primary human coronary artery smooth muscle cells; actives raise or lower the signal;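 also: VCAM-1 protein level quantified by ELISA on the cells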
[5] = read-out: Collagen III, COL3A1 (gene 1281); assay: BSK_hDFCGF_CollagenIII: BioMAP Diversity Plus: hDFCGF Assay for Collagen III Biomarker Activity (AID 2283056); conditions: primary human foreskin fibroblasts; actives raise or lower the signal
Method in brief: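 Human foreskin fibroblast primary cultures sampled 24 h after dosing; Collagen III quantified by ELISA. Signal fitted bidirectionally against DMSO baseline.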

[6] = read-out: Epidermal growth factor receptor (EGFR), EGFR (gene 1956); assay: BSK_hDFCGF_EGFR: BioMAP Diversity Plus: hDFCGF Assay for Epidermal growth factor receptor (EGFR) Biomarker Activity (AID 2283057); conditions: primary human foreskin fibroblasts; actives raise or lower the signal
Method in brief: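 Primary human foreskin fibroblasts (hDFCGF system), sampled 24 h after dosing; EGFR quantified by ELISA. Bidirectional fit relative to DMSO baseline; SRB total-protein staining in parallel cultures for cytotoxicity.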

[7] = read-out: Interleukin-8 (IL8), CXCL8 (gene 3576); assay: BSK_hDFCGF_IL8: BioMAP Diversity Plus: hDFCGF Assay for Interleukin-8 (IL8) Biomarker Activity (AID 2283058); conditions: primary human foreskin fibroblasts; actives raise or lower the signal
Method in brief: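 Primary human foreskin fibroblasts (hDFCGF system) dosed with chemical; IL-8 measured by ELISA 24 hours later. Bidirectional curve fitting relative to DMSO baseline; cytotoxicity tracked in parallel cultures by SRB total protein staining.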

[8] = BSK_hDFCGF_Proliferation: Cell Proliferation Assessment in the BioMAP Diversity Plus: hDFCGF Assay (AID 2283059); conditions: primary human foreskin fibroblasts;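 also: curves fitted for both rise and fall of signal versus DMSO baseline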
Method in brief: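 Steps: dose primary human dermal fibroblasts (foreskin); […] fix in 10% TCA; stain with 0.1% SRB; read 560 nm; fit gain or loss of signal against DMSO.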

[9] = read-out: Macrophage colony-stimulating factor (MCSF), CSF1 (gene 1435); assay: BSK_hDFCGF_MCSF: BioMAP Diversity Plus: hDFCGF Assay for Macrophage colony-stimulating factor (MCSF) Biomarker Activity (AID 2283060); conditions: primary human foreskin fibroblasts; actives raise or lower the signal
Method in brief: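 Human foreskin fibroblast primary cultures; M-CSF measured by ELISA 24 hours after chemical dosing. Bidirectional fitting relative to DMSO, with overt cytotoxicity tracked by parallel SRB total-protein staining (0.1% SRB, 10% TCA fixation, 560 nm).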

[10] = BSK_hDFCGF_SRB: Viability Assessment in the BioMAP Diversity Plus: hDFCGF Assay (AID 2283061); conditions: primary human foreskin fibroblasts;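 also: cells exposed to compound for 24 h before the read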
Method in brief: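 Human foreskin fibroblasts in 96-well plates were treated 24 h. Total protein was measured by 0.1% SRB staining after 10% TCA fixation, read at 560 nm. Data were fitted bidirectionally against DMSO.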

[11] = read-out: TIMP metallopeptidase inhibitor 1 (TIMP1), TIMP1 (gene 7076); assay: BSK_hDFCGF_TIMP1: BioMAP Diversity Plus: hDFCGF Assay for TIMP metallopeptidase inhibitor 1 (TIMP1) Biomarker Activity (AID 2283062); conditions: primary human foreskin fibroblasts; actives raise or lower the signal
Method in brief: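 Human foreskin fibroblast primary cultures dosed for 24 h; secreted/surface TIMP-1 quantified by ELISA. Bidirectional curve fitting against DMSO baseline; cytotoxicity tracked in parallel cultures by SRB total-protein staining.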

[12] = read-out: Monokine induced gamma interferon (MIG), CXCL9 (gene 4283); assay: BSK_hDFCGF_MIG: BioMAP Diversity Plus: hDFCGF Assay for Monokine induced gamma interferon (MIG) Biomarker Activity (AID 2283063); conditions: primary human foreskin fibroblasts; actives raise or lower the signal
Method in brief: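 MIG/CXCL9 measured by ELISA 24 h after dosing primary human skin fibroblasts. Activity fitted in both directions against DMSO controls. Cytotoxicity was checked in parallel cultures by SRB staining read at 560 nm.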

[13] = read-out: Matrix Metallopeptidase 1 (MMP1), MMP1 (gene 4312); assay: BSK_hDFCGF_MMP1: BioMAP Diversity Plus: hDFCGF Assay for Matrix Metallopeptidase 1 (MMP1) Biomarker Activity (AID 2283064); conditions: primary human foreskin fibroblasts; actives raise or lower the signal
Method in brief: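 Primary human foreskin fibroblasts in the hDFCGF system were dosed with test chemical, and MMP1 was measured by ELISA 24 h later. Values come from bidirectional curve fitting against the DMSO baseline.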

[14] = read-out: Vascular cell adhesion molecule 1 (VCAM1), VCAM1 (gene 7412); assay: BSK_hDFCGF_VCAM1: BioMAP Diversity Plus: hDFCGF Assay for Vascular cell adhesion molecule 1 (VCAM1) Biomarker Activity (AID 2283065); conditions: primary human foreskin fibroblasts; actives raise or lower the signal;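 as to AC50: VCAM-1 protein level quantified by ELISA after 24 h chemical exposure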
Method in brief: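 Human foreskin fibroblast primary cells dosed with chemical, VCAM-1 measured by ELISA at 24 h. Bidirectional curve fitting relative to DMSO as negative control/baseline.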

[15] = read-out: Plasminogen activator inhibitor-1 (PAI1), SERPINE1 (gene 5054); assay: BSK_hDFCGF_PAI1: BioMAP Diversity Plus: hDFCGF Assay for Plasminogen activator inhibitor-1 (PAI1) Biomarker Activity (AID 2283066); conditions: primary human foreskin fibroblasts; actives raise or lower the signal
Method in brief: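 Human foreskin fibroblast primary cells, 24 h chemical exposure; PAI-1 measured by ELISA. Bidirectional fitting relative to DMSO; parallel cultures stained with SRB for total protein to flag overt cytotoxicity.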

[16] = read-out: Intercellular Adhesion Molecule 1 (ICAM1), ICAM1 (gene 3383); assay: BSK_KF3CT_ICAM1: BioMAP Diversity Plus: KF3CT Assay for Intercellular Adhesion Molecule 1 (ICAM1) Biomarker Activity (AID 2283067); conditions: primary human keratinocytes with fibroblasts; actives raise or lower the signal
Method in brief: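 Human keratinocyte–foreskin fibroblast co-culture was treated for 24 h. Cell-surface ICAM-1 was quantified by ELISA, fitted bidirectionally relative to DMSO. Cytotoxicity was checked in parallel cultures by SRB total-protein staining.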

[17] = read-out: Interferon-gamma inducible Protein 10 (IP10), CXCL10 (gene 3627); assay: BSK_KF3CT_IP10: BioMAP Diversity Plus: KF3CT Assay for Interferon-gamma inducible Protein 10 (IP10) Biomarker Activity (AID 2283068); conditions: primary human keratinocytes with fibroblasts; actives raise or lower the signal
Method in brief: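 KF3CT co-culture (keratinocytes + foreskin fibroblasts), 24 h compound, IP-10 by ELISA; bidirectional fit vs DMSO baseline.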

[18] = BSK_KF3CT_SRB: Viability Assessment in the BioMAP Diversity Plus: KF3CT Assay (AID 2283069); conditions: primary human keratinocytes with fibroblasts;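 also: total protein by sulforhodamine B staining as a cytotoxicity measure; read 24 h after compound addition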
Method in brief: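 Human primary keratinocyte plus foreskin fibroblast co-culture exposed to chemicals for 24 h. Total protein measured by 0.1% sulforhodamine B staining after 10% TCA fixation, read at 560 nm; bidirectional fitting versus DMSO baseline.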

[19] = read-out: Interleukin-1 alpha (IL1a), IL1A (gene 3552); assay: BSK_KF3CT_IL1a: BioMAP Diversity Plus: KF3CT Assay for Interleukin-1 alpha (IL1a) Biomarker Activity (AID 2283070); conditions: primary human keratinocytes with fibroblasts; actives raise or lower the signal
Method in brief: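 Human keratinocyte plus foreskin fibroblast primary co-culture, sampled 24 h after chemical dosing. IL-1a measured by ELISA; responses fitted bidirectionally against DMSO baseline (negative control), so gain or loss of signal both count.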

[20] = read-out: TIMP metallopeptidase inhibitor 2 (TIMP2), TIMP2 (gene 7077); assay: BSK_KF3CT_TIMP2: BioMAP Diversity Plus: KF3CT Assay for TIMP metallopeptidase inhibitor 2 (TIMP2) Biomarker Activity (AID 2283071); conditions: primary human keratinocytes with fibroblasts; actives raise or lower the signal
Method in brief: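 Co-culture of human primary keratinocytes and foreskin fibroblasts, measured 24 h after chemical dosing. TIMP-2 quantified by ELISA and fitted in both directions relative to DMSO. Cytotoxicity checked in parallel cultures by SRB total-protein staining.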

Measured: AC50

C=C(C)C(=O)OCC(CC)(COC(=O)C(=C)C)COC(=O)C(=C)C
active: [1] 8.08 µM | [2] 33.8 µM | [6] 31.7 µM | [8] 26.5 µM | [9] 23.4 µM | [10] 32.1 µM | [11] 33 µM | [12] 34.3 µM | [13] 37.9 µM | [14] 23.4 µM | [15] 16 µM
inactive: [3] | [4] | [5] | [7] | [16] | [17] | [18] | [19] | [20]

CCCCCCCCCCCCCCCC(=O)OC/C=C(C)/C=C/C=C(C)/C=C/C1=C(C)CCCC1(C)C
inactive: [1] | [2] | [3] | [6] | [7] | [10] | [12] | [13] | [14] | [16] | [17] | [18] | [19] | [20]
active: [4] 0.0326 µM | [5] 3.97 µM | [8] 27.7 µM | [9] 24.7 µM | [15] 3.97 µM

IC(I)I
active: [3] 0.584 µM
inactive: [1] | [2] | [4] | [5] | [6] | [7] | [8] | [9] | [10] | [12] | [13] | [14] | [15] | [16] | [17] | [18] | [19] | [20]

O=C1OC2(c3ccccc31)c1ccc(O)c(Br)c1Oc1c2ccc(O)c1Br
active: [2] 20 µM | [8] 20 µM | [9] 20 µM | [14] 7.49 µM | [19] 20 µM | [20] 20 µM
inactive: [1] | [3] | [4] | [5] | [6] | [7] | [10] | [11] | [12] | [13] | [15] | [16] | [17] | [18]

c1ccc(CCc2ccccc2)cc1
active: [1] 20 µM | [2] 34.1 µM | [3] 31.9 µM | [4] 37.6 µM | [5] 36.1 µM | [8] 13.8 µM | [9] 30.5 µM | [10] 30.3 µM | [11] 36.6 µM | [13] 36.7 µM | [14] 30.9 µM | [15] 31.1 µM | [17] 30 µM | [18] 28.5 µM | [19] 25.2 µM | [20] 13.4 µM
inactive: [6] | [7] | [12] | [16]

CCCCCCC(CO)CCCC (stereo not drawn)
active: [2] 30.6 µM and 32.5 µM | [4] 2.22 µM | [5] 29.6 µM and 31.9 µM | [7] 37.9 µM and 37.8 µM | [8] 35.1 µM and 31.4 µM | [9] 33.8 µM and 30.2 µM | [10] 30.8 µM and 31.4 µM | [12] 34 µM and 30.5 µM | [13] 31.1 µM and 30.7 µM | [14] 32.5 µM and 36.7 µM | [15] 29.9 µM and 36.3 µM | [16] 32.9 µM and 37.4 µM | [17] 38.1 µM and 36.7 µM | [18] 35.6 µM and 36.1 µM | [19] 33.4 µM and 30.3 µM | [20] 35.1 µM and 35.2 µM
inactive: [1] | [3] | [4] | [6]
